# Measurements: PubChem BioAssay (NCATS)
# Several values for one entry are separate records, joined by “and”; a condition that tells them apart may be missing. Identical values can stand only once. Records with an inconclusive call do not appear. Where a call stands in place of a potency, no number is given. Activity calls are given as the source filed them. Unless noted, calls follow the shape of the dose curve; as a rule, active = well fitted curve in the direction sought with a large enough effect; inconclusive = small, poorly fitted or top-dose-only effect, or another doubt; inactive = no such curve, though single readings can be large; an effect the other way counts as inactive or inconclusive.
# Assays:
# [1] = Cell Viability - Jurkat (AID 426;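 active = dose-dependent loss of cell ATP signal giving a full or clear fitted curve, ranked by lower potency value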; also: potency is read from the fitted curve at half-maximal effect); settings: qHTS
# How it was run: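 Jurkat (clone E6-1, human T-cell leukemia) cells, 5000/well in complete medium, were exposed to compound for 40 hr at 37 °C. Viability was read as intracellular ATP by CellTiter-Glo luminescence; AC50 came from Hill fits of concentration-response data.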
# [2] = Cell Viability - Hek293 (AID 427;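 active = compounds whose dose-response curve shows a full or clear partial loss of cell viability, called from curve shape rather than a numeric limit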;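 also: potency is read from the fitted curve at half-maximal effect; cells exposed to compound for 40 hours at 37 °C before reading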); settings: qHTS
# How it was run: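 HEK293 cells in complete medium were exposed to compound for 40 hr at 37 °C, then cellular ATP was read by CellTiter-Glo luminescence. Data were normalized to DMSO (basal) and 100 uM tamoxifen (100% inhibition), and AC50 came from Hill fits.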
# [3] = Cell Viability - N2a (AID 540); settings: N2a mouse neuroblastoma cell viability; at 92.2 µM (top of the series); also: nearly all actives have a fitted effect of over 45% in size
# How it was run: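 Mouse neuroblastoma N2a cells (1500/well) were preincubated 5 hr at 37 °C, then exposed to compounds for 40 hr at 37 °C in complete medium. Viability was read as intracellular ATP by CellTiter-Glo luminescence; AC50 from Hill fits.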
# [4] = Cell Viability - H-4-II-E (AID 543); settings: H-4-II-E rat hepatoma viability; series mostly up to 92.2 µM; also: nearly all actives have a fitted effect of over 35% in size
# How it was run: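 Rat hepatoma H-4-II-E cells (1500/well) were plated, incubated 5 hr at 37 °C, then exposed to compounds for 40 hr at 37 °C. Cellular ATP was read by CellTiter-Glo luminescence; AC50 came from Hill-equation fits of concentration-response data.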
# [5] = Cellular Toxicity (caspase-3) HepG2 (AID 654); settings: HepG2 caspase-3 activation, luminescence, 0% = DMSO only, 100% = tamoxifen; series mostly up to 92.2 µM;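 also: cells exposed to compound for 16 hours before reading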
# How it was run: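 HepG2 cells (1500/well) in complete medium were treated with compounds for 16 hr at 37 °C. Caspase-3/7 activity was then read as luminescence from peptide-aminoluciferin cleavage. AC50 came from Hill fits, normalized to DMSO and 100 uM tamoxifen.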
# [6] = Cellular Toxicity (caspase-3) Hek293 (AID 664); settings: HEK293 caspase-3 activation, DMSO = 0%, 100 µM tamoxifen = 100%; series mostly up to 92.2 µM;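 also: cells exposed to compound for 16 h at 37 °C before readout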
# How it was run: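 HEK293 cells were exposed to compounds in complete medium for 16 hr at 37 °C, then caspase-3/7 activity was read by Caspase-Glo 3/7 luminescence after 20 min at room temperature. Data normalized to DMSO and 100 uM tamoxifen; AC50 from Hill fits.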
# [7] = Cellular Toxicity (caspase-3) NIH 3T3 (AID 666); settings: NIH 3T3 caspase-3 activation, apoptosis/toxicity, 0% DMSO, 100% is 100 µM tamoxifen; series mostly up to 92.2 µM;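 also: caspase signal read after 16 h compound exposure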
# How it was run: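 Mouse NIH 3T3 fibroblasts (1000 cells/well) were treated with compound for 16 hr at 37°C in complete medium; caspase-3/7 activity was read by Caspase-Glo luminescence. Normalized to DMSO and 100 uM tamoxifen; AC50 from Hill fits.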
# [8] = MultiTox-Fluor Cytotoxicity Assay - LYMP1-001 - Dead Cells (AID 946); settings: LYMP1-001 lymphoblastoid cells, dead-cell protease fluorescence; series mostly up to 92.2 µM
# How it was run: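 LYMP1-001 lymphoblastoid cells (2500/well) treated 16 h at 37 C. Dead-cell protease cleavage of bis-AAF-R110 read at Ex/Em 485/520. Normalized to DMSO and 15 uM tetraoctylammonium bromide; AC50 from Hill fits.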
# [9] = Cell Viability - LYMP1-002 - Assay at 16 hr (AID 948); settings: LYMP1-002 lymphoblastoid cell viability; series mostly up to 92.2 µM
# How it was run: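 Seed 2500 LYMP1-002 cells per well in complete medium and hold 5 hr at 37 C. Add compound across a concentration series and incubate 16 hr at 37 C. Add CellTiter-Glo, wait 30 min at room temperature, read luminescence.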
# [10] = MultiTox-Fluor Cytotoxicity Assay - LYMP1-002 - Live Cells (AID 955); settings: LYMP1-002 lymphoblastoid live-cell protease fluorescence viability; series mostly up to 46.1 µM
# How it was run: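 Human lymphoblastoid LYMP1-002 cells, 2500/well in complete medium, rested 5 hr at 37 C, then exposed to compounds for 16 hr at 37 C. Live-cell protease cleavage of GF-AFC read by fluorescence (Ex/Em 405/510) after 60 min at room temperature; AC50 from Hill fits.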
# [11] = MultiTox-Fluor Cytotoxicity Assay - LYMP1-003 - Dead Cells (AID 961); settings: LYMP1-003 lymphoblastoid cells, dead-cell protease fluorescence; series mostly up to 92.2 µM; also: nearly all actives have a fitted effect of over 70% in size
# How it was run: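 LYMP1-003 human lymphoblastoid cells (2500/well) exposed to compound 16 h at 37 C in complete medium; dead-cell protease read with bis-AAF-R110 fluorescence (Ex/Em 485/520) after 60 min at room temperature. Normalized to DMSO and 15 uM tetraoctylammonium bromide; AC50 from Hill fit.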
# [12] = Cell Viability - LYMP1-003 - Assay at 40 hr (AID 964); settings: LYMP1-003 lymphoblastoid viability; series mostly up to 92.2 µM; also: nearly all actives have a fitted effect of over 60% in size
# How it was run: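 Human lymphoblastoid LYMP1-003 cells, 2500/well in complete medium, rested 5 hr at 37 C, then exposed to compounds for 40 hr at 37 C. Viability read as intracellular ATP by CellTiter-Glo luminescence; AC50 from Hill fits of concentration-response data.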
# [13] = Cell Viability - LYMP2-025 (AID 976); settings: LYMP2-025 lymphoblastoid cell viability; series mostly up to 92.2 µM
# How it was run: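 Human lymphoblastoid LYMP2-025 cells (2500/well) were pre-incubated 5 hr at 37 C, then treated with compounds for 24 hr at 37 C in complete medium. Viability was read as intracellular ATP by CellTiter-Glo luminescence; AC50 from Hill fits.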
# [14] = Cell Viability - LYMP2-006 (AID 978); settings: LYMP2-006 lymphoblastoid cell viability, qHTS; series mostly up to 92.2 µM; also: nearly all actives have a fitted effect of over 60% in size
# How it was run: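 Cells are seeded at 2500 per well and rested 5 hr at 37 C. Compounds are added across a concentration series for 24 hr at 37 C, after which ATP is quantified by luciferase luminescence.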
# [15] = Cell Viability - LYMP2-008 (AID 980); settings: LYMP2-008 lymphoblastoid cell viability, qHTS; series mostly up to 92.2 µM; also: nearly all actives have a fitted effect of over 60% in size
# How it was run: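 Human lymphoblastoid cells (2500/well) were plated, held 5 hr at 37 C, then exposed to compounds for 24 hr at 37 C in complete medium. Intracellular ATP was read by CellTiter-Glo luminescence; AC50 from Hill-fitted concentration-response.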
# [16] = Cell Viability - LYMP1-002 - Assay at 24 hr (AID 993); settings: LYMP1-002 lymphoblastoid cells viability; series mostly up to 92.2 µM
# How it was run: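 Human lymphoblastoid LYMP1-002 cells, 2500/well in complete medium, were treated with compounds for 24 h at 37 C; intracellular ATP was read by CellTiter-Glo luminescence. AC50 values came from Hill-equation fits of qHTS concentration-response data.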
# [17] = Cell Viability - LYMP1-002 - Assay at 40 hr (AID 994); settings: LYMP1-002 lymphoblastoid cell viability; series mostly up to 92.2 µM; also: nearly all actives have a fitted effect of over 60% in size
# How it was run: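 Human lymphoblastoid cells, 2500/well in complete medium, were preincubated 5 hr at 37 C, then exposed to compounds for 40 hr at 37 C. Intracellular ATP was read by CellTiter-Glo luminescence after 30 min at room temperature; AC50 from Hill-equation fits.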
# [18] = qHTS assay for small molecule agonists of retinoid X receptor alpha signaling (AID 588544); settings: HEK293T RXRa-UAS-bla, beta-lactamase reporter, 18 h; 530 nm emission
# [19] = target: Tumor necrosis factor (Homo sapiens) (UniProt P01375); experiment: qHTS assay to identify small molecules that stimulate Tumor Necrosis Factor-alpha (TNF-alpha) secretion (AID 651757; active = well fitted curve in the direction sought with a large enough effect in the signal ratio; the % refers to the signal ratio); settings: Human cells, HTRF 665/615 ratio; series mostly up to 92.2 µM
# How it was run: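 THP-1 cells were exposed to compounds for 17 hrs at 37 C, after which secreted TNF-alpha was measured by homogeneous HTRF (TR-FRET) using cryptate- and XL665-labeled anti-TNF-alpha antibodies, read after 3 hr at room temperature.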
# [20] = qHTS assay for small molecule agonists of the antioxidant response element (ARE) signaling pathway measured by Nrf2-dependant transcriptional activity (AID 720636; active = well fitted curve in the direction sought with a large enough effect in the repeat runs; an effect the other way counts as inactive or inconclusive;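 also: HepG2 cells with an ARE-driven luciferase reporter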); settings: ARE-luc HepG2, Nrf2 luciferase reporter, 16 h; series mostly up to 92.4 µM
# How it was run: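 In HepG2 cells engineered with an Nrf2-responsive luciferase gene, ARE induction was quantified as luminescence after 16 hr compound treatment at 37 C.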
# Sequence of Tumor necrosis factor (Homo sapiens) (P01375 whole entry, looked up): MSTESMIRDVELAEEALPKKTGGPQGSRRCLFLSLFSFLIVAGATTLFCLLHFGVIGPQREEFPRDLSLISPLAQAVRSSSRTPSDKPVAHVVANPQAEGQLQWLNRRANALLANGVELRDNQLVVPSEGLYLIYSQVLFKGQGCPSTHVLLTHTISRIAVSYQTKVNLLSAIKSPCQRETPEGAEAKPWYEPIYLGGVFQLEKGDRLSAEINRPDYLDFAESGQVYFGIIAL
Structure (SMILES),Potency [1],Potency [2],"activity change, negative = cytotoxicity [3]",Potency [4],outcome [5],outcome [6],outcome [7],Potency [8],Potency [9],outcome [10],Potency [11],Potency [12],Potency [13],Potency [14],Potency [15],Potency [16],Potency [17],max response [18],outcome [19],outcome [20]
O=C=NC1CCCCC1,> 92 µM (inactive),> 92 µM (inactive),-6.26% (inactive) and 7.73% (inactive),inactive,inactive,inactive,inactive,inactive,inactive,inactive,inactive,inactive,inactive,inactive,inactive,inactive,inactive,-3.28% and -9.66%,inactive,inactive
CCN(CC)c1ccccc1,> 92 µM (inactive),> 92 µM (inactive),3.96% (inactive),inactive,inactive,inactive,inactive,inactive,inactive,inactive,inactive,inactive,inactive,inactive,inactive,inactive,inactive,-1.24%,inactive,inactive
Clc1nc(Cl)nc(Cl)n1,> 92 µM (inactive),> 92 µM (inactive),-4.85% (inactive),inactive,inactive,inactive,inactive,inactive,inactive,inactive,inactive,inactive,inactive,inactive,inactive,inactive,inactive,5.45% and -4.64%,inactive,inactive
CCCSC(=O)Cl,> 92 µM (inactive),> 92 µM (inactive),-16.5% (inactive),inactive,inactive,inactive,inactive,inactive,inactive,inactive,inactive,inactive,inactive,inactive,inactive,inactive,inactive,-2.47%,inactive,inactive
OCC1CO1 (stereo not given),> 92 µM (inactive),> 92 µM (inactive),-10.8% (inactive),inactive,inactive,inactive,inactive,inactive,inactive,inactive,inactive,inactive,inactive,inactive,inactive,inactive,inactive,-4.32%,inactive,inactive
O=NN(CCO)CCO,> 92 µM (inactive),> 92 µM (inactive),-10.5% (inactive),inactive,inactive,inactive,inactive,inactive,inactive,inactive,inactive,inactive,inactive,inactive,inactive,inactive,inactive,-8.04%,inactive,inactive
